Growth inhibition data for 40 molecules are collected here from PubChem BioAssay (NCI).

About 79,000 compounds went through this panel and 15% of them were active in at least one assay; those are over-represented in the sample as a whole. Activity calls are given as the source filed them. Cut-off read from the data, not from the text of the source: active = growth inhibition above about 70%; inactive = the rest.

A short description of one test: NCI Yeast Anticancer Drug Screen. Data for the mec2-1 strain (AID 157). The conditions noted are these: S. cerevisiae mec2-1 strain, at 50.0 µM, stronger effect = higher value. The essentials: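 Growth inhibition is read against vehicle-treated controls after compound exposure of the mec2-1 yeast strain, which is defective in DNA damage repair or cell cycle control.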
As for `CSc1nc(C)cc(Nc2ccc(O)c(CN3CCOCC3)c2)n1`, the growth inhibition was -3.25% (inactive).

Take `O=C(Nc1cccc(F)c1)Oc1ccc(OCc2ccccc2)cc1`: the growth inhibition is 6.6% (inactive).

As for `Cc1nc2ccccn2c1N=Nc1ccc(C(=O)NN)cc1`, the growth inhibition is -15.1% (inactive).

On to `CC1(C)c2ccccc2C(=O)C12CCC(=O)CC2`, for which the growth inhibition is -3.4% (inactive).

`O=C1C(=S)Nc2cccc(F)c21`: the growth inhibition is 45% (inactive).

For `COc1ccccc1OC(=O)Nc1ccc(S(=O)(=O)N(C)C)cc1`, the growth inhibition is 8.5% (inactive).

Take `N#Cc1ccccc1NC(=O)Nc1ccc(Cl)cc1Cl`: the growth inhibition is -7.35% (inactive).

`Cc1nn(C(=O)c2ccc(Cl)cc2)c2c1C(c1ccc(Cl)cc1)SC(N)=N2` (configuration not stated): the growth inhibition is -21.2% (inactive).

Turning to `CC1CCCC(=O)CC1` (configuration not stated), the growth inhibition was 9.85% (inactive).

On to `CC(C)(C)c1ccc(OS(=O)(=O)c2ccccc2)c(Cl)c1`, for which the growth inhibition is -1.15% (inactive).

`CCCCOC(=O)CC1CCCCC1`: the growth inhibition was -8.95% (inactive).

As for `COc1ccc(OC(=O)Nc2cccc(C(C)=O)c2)cc1`, the growth inhibition is 42.3% (inactive).

Regarding `OC12CC/C(=N/OCc3ccccc3)CC1c1ccccc12` (configuration not stated), the growth inhibition is -22.9% (inactive).

`CC(C)(C)NC(=O)NCCCCCCNC(=O)NC(C)(C)C`: the growth inhibition was -13.9% (inactive).

Consider `c1ccc(P(CCCP(c2ccccc2)c2ccccc2)c2ccccc2)cc1`, for which the growth inhibition was 21.4% (inactive).

In the case of `CC(=O)NC(C=O)OCC=O` (configuration not stated), the growth inhibition was 17.9% (inactive).

For `CCCc1nc2c([nH]1)c(=O)n(C)c(=O)n2C`, the growth inhibition was -14.3% (inactive).

Regarding `CC(=O)NOCC1NC(=O)C(CONC(C)=O)NC1=O` (configuration not stated), the growth inhibition was 18.1% (inactive).

For `CCN=C(N)CSS(=O)(=O)O`, the growth inhibition was -28.1% (inactive).

As to `CCOc1ccc2c(c1)C(C)(C)CCC2(C)C`, the growth inhibition was -7.75% (inactive).

`CC(C)(C)NC(=O)C12C3C4C1C1C2C3C41C(=O)NC(C)(C)C` (configuration not stated): the growth inhibition is -9% (inactive).

Consider `O=C1c2ccccc2-c2ccc(N3C(=O)c4c(Br)c(Br)c(Br)c(Br)c4C3=O)cc21`, for which the growth inhibition is -2.2% (inactive).

The nature of the next test: NCI Yeast Anticancer Drug Screen. Data for the sgs1 mgt1 strain (AID 161).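 Note: 0% = growth of cultures given vehicle only.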 As to conditions: S. cerevisiae sgs1 mgt1 strain, at 50.0 µM, stronger effect = higher value. The procedure, abridged:
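Percent growth inhibition was derived by comparing compound-exposed mutant yeast with vehicle-exposed cultures. The strain carries alterations in DNA damage repair.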
Take `Cc1ccc(C(N)=O)cc1`: the growth inhibition is -1.55% (inactive).

For the molecule `O=C1CC2(CCN(Cc3ccccc3)CC2)C(=O)N1N1CCCCC1`, the growth inhibition is 57.8% (inactive).

For `O=[N+]([O-])c1ccc(SN2CCCCC2CC2CCCCC2)c([N+](=O)[O-])c1` (configuration not stated), the growth inhibition is -18.9% (inactive).

For the molecule `O=P(OC1=NCCN1Cc1ccccc1)(OC1=NCCN1Cc1ccccc1)N1CC1`, the growth inhibition is 21.7% (inactive).

Take `Nc1ccc(N(C(=O)c2ccccc2)C(=O)c2ccccc2)c(-c2ccccc2)c1`: the growth inhibition was 6.15% (inactive).

`C[C@@H](CC(=O)O)OC1OC(COC(=O)C(C)(C)C)C(OC(=O)C(C)(C)C)C(OC(=O)C(C)(C)C)C1OC(=O)C(C)(C)C` (some centres not stated): the growth inhibition was -17.7% (inactive).

Turning to `OCCNCc1cccc(-c2ccccc2)c1O`, the growth inhibition is 15.9% (inactive).

Turning to `Cc1ccc2cccnc2c1`, the growth inhibition was -0.95% (inactive).

`NCCNC(=O)c1ccccc1`: the growth inhibition was 0.75% (inactive).

With `COC(=O)N1N=C(c2ccccc2)C(C(=O)OC)(C(=O)OC)c2ccccc21`, the growth inhibition is 24.6% (inactive).

For `CCOP(=O)(OCC)C(Cc1cn(S(=O)(=O)c2ccc(C)cc2)cn1)C(=O)O` (configuration not stated), the growth inhibition is 5.9% (inactive).

`O=C(O)c1cc(C(=O)O)nc(C(=O)O)c1`: the growth inhibition is -16.1% (inactive).

As for `NC(=O)N/N=C/c1ccccc1N`, the growth inhibition was 0.95% (inactive).

With `O=C(O)C1OCOC2C(CO)OCOC12` (configuration not stated), the growth inhibition was 17% (inactive).

As to `CC(C)(C)/C(=N\O)c1ccccc1`, the growth inhibition was -23.3% (inactive).

Turning to `CN(C)CCN(C)CC(C)(C)C(=O)/C=C/c1ccccc1`, the growth inhibition was -21.6% (inactive).

On to `CC(c1ccccc1)C1(C)NC(=O)NC1=O` (configuration not stated), for which the growth inhibition was -2.1% (inactive).

As for `CC(=O)OCCn1c([N+](=O)[O-])cnc1/C=[N+](/C)[O-]`, the growth inhibition is 16.8% (inactive).

For the molecule `CSc1nc(C)cc(Nc2ccc(O)c(CN3CCOCC3)c2)n1`, the growth inhibition is -22% (inactive).

With `O=C(Nc1cccc(F)c1)Oc1ccc(OCc2ccccc2)cc1`, the growth inhibition was 9.9% (inactive).

Consider `Cc1nc2ccccn2c1N=Nc1ccc(C(=O)NN)cc1`, for which the growth inhibition is 0.1% (inactive).

As to `CC1(C)c2ccccc2C(=O)C12CCC(=O)CC2`, the growth inhibition is 18.8% (inactive).

For the molecule `O=C1C(=S)Nc2cccc(F)c21`, the growth inhibition is 33.2% (inactive).

On to `COc1ccccc1OC(=O)Nc1ccc(S(=O)(=O)N(C)C)cc1`, for which the growth inhibition is 0% (inactive).

Regarding `N#Cc1ccccc1NC(=O)Nc1ccc(Cl)cc1Cl`, the growth inhibition was 27% (inactive).

In the case of `Cc1nn(C(=O)c2ccc(Cl)cc2)c2c1C(c1ccc(Cl)cc1)SC(N)=N2` (configuration not stated), the growth inhibition is 31.4% (inactive).

As to `CC1CCCC(=O)CC1` (configuration not stated), the growth inhibition is -2.85% (inactive).

For the molecule `CC(C)(C)c1ccc(OS(=O)(=O)c2ccccc2)c(Cl)c1`, the growth inhibition was -1.55% (inactive).

Consider `CCCCOC(=O)CC1CCCCC1`, for which the growth inhibition is -30.8% (inactive).

Regarding `COc1ccc(OC(=O)Nc2cccc(C(C)=O)c2)cc1`, the growth inhibition is 9.9% (inactive).

Consider `OC12CC/C(=N/OCc3ccccc3)CC1c1ccccc12` (configuration not stated), for which the growth inhibition was -29.8% (inactive).

As to `CC(C)(C)NC(=O)NCCCCCCNC(=O)NC(C)(C)C`, the growth inhibition is -7.45% (inactive).

As for `c1ccc(P(CCCP(c2ccccc2)c2ccccc2)c2ccccc2)cc1`, the growth inhibition is -24.6% (inactive).

Turning to `CC(=O)NC(C=O)OCC=O` (configuration not stated), the growth inhibition is -22.3% (inactive).

Take `CCCc1nc2c([nH]1)c(=O)n(C)c(=O)n2C`: the growth inhibition is 3.5% (inactive).

For `CC(=O)NOCC1NC(=O)C(CONC(C)=O)NC1=O` (configuration not stated), the growth inhibition was -47.1% (inactive).

Turning to `CCN=C(N)CSS(=O)(=O)O`, the growth inhibition is -32.8% (inactive).

Take `CCOc1ccc2c(c1)C(C)(C)CCC2(C)C`: the growth inhibition is -5.9% (inactive).

For the molecule `CC(C)(C)NC(=O)C12C3C4C1C1C2C3C41C(=O)NC(C)(C)C` (configuration not stated), the growth inhibition was -15.9% (inactive).

For `O=C1c2ccccc2-c2ccc(N3C(=O)c4c(Br)c(Br)c(Br)c(Br)c4C3=O)cc21`, the growth inhibition was 12.9% (inactive).
